Source: article PMC6602471
The full ranking holds about 1,300 sequences; the median of “log fluorescence intensity” is about 8.3, and the highest 2% start at about 12. This is one part of a sample in which the highest values are shown more often than they occur.

target: T1, ETS1 (Homo sapiens, UniProt P14921 1-441); test: custom PBM; custom protein-binding microarray; buffer, salt, pH and temperature not stated; high values mean tight binding; settings: dsDNA, one strand shown
T1 sequence: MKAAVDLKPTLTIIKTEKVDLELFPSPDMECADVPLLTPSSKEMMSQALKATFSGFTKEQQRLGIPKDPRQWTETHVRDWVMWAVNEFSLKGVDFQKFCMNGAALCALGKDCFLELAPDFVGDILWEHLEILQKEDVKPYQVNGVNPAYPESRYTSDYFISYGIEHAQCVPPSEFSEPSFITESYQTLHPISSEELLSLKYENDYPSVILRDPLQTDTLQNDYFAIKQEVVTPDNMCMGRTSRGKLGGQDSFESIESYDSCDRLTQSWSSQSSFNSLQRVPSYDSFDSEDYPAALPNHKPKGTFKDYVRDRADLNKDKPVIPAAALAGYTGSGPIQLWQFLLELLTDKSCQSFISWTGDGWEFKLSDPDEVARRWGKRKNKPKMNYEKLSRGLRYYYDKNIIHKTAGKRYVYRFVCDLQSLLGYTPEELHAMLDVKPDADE

| Sequence | binding signal |
| --- | --- |
| GGAAAAAGGCCCAGGGTAACACCGGAAATGGGCTTAGTCTTGATTCGCTTGACGCTGCTG | 11.5 log fluorescence intensity |
| CGGAAGTGTCGTAAACGTCGGAGATCCGGTTCTTCTGTCTTGATTCGCTTGACGCTGCTG | 8.83 log fluorescence intensity |
| TAAAGGGAAGACGCTTGTGGTAGTTCCGGGTATTAAGTCTTGATTCGCTTGACGCTGCTG | 8.41 log fluorescence intensity |
| TCCGGCTACCAGCTTCACCCACTTCAGGCCTTGTAGGTCTTGATTCGCTTGACGCTGCTG | 8.4 log fluorescence intensity |
| CGAAAAAGGCCCAGGGTAACACCGGAAGTGGGCTTAGTCTTGATTCGCTTGACGCTGCTG | 12 log fluorescence intensity |
| TCCGGCTACCAGCTCCACCCACTTCCGGCCTTGTAGGTCTTGATTCGCTTGACGCTGCTG | 13.1 log fluorescence intensity |
| CGGAAGTGTCGTAAACGTCGGATATCCGGTTTTTCTGTCTTGATTCGCTTGACGCTGCTG | 11.9 log fluorescence intensity |
| GGAAAAAGGCCCAGCGTAACACCGGAAGTGGGCTTAGTCTTGATTCGCTTGACGCTGCTG | 11.9 log fluorescence intensity |
| GTGTATAGGGTCCCATCCAACACACGTGTTAAAATGGTCTTGATTCGCTTGACGCTGCTG | 8.3 log fluorescence intensity |
| TAAAGGAAAGACGGTTGTGGTAGTTCCGGGTATTAAGTCTTGATTCGCTTGACGCTGCTG | 8.77 log fluorescence intensity |
| TAAAGGGAAGACGGTTGTGGTAGTTCCGGGTATTAGGTCTTGATTCGCTTGACGCTGCTG | 8.47 log fluorescence intensity |
| TGTCGGGTAAGGGTATGTAGATCACGTGAATGAAAAGTCTTGATTCGCTTGACGCTGCTG | 8.34 log fluorescence intensity |
| TAAAGGCAAGACGGTTGTGGTAGTTCCGGGTATTAAGTCTTGATTCGCTTGACGCTGCTG | 8.32 log fluorescence intensity |
| GGAAAAAGGCCCAGGGGAACACCGGAAGTGGGCTTAGTCTTGATTCGCTTGACGCTGCTG | 12.1 log fluorescence intensity |
| TCCGGCTACCAGCTCCACCCACTTCAAGCCTTGTAGGTCTTGATTCGCTTGACGCTGCTG | 8.4 log fluorescence intensity |
| GCTGCTGCGGTGCATACCCCACCGGATGTGTCCCCGGTCTTGATTCGCTTGACGCTGCTG | 9.62 log fluorescence intensity |
| CGGAAGTGTCGTAAACGTCGGATATCTGGTTCTTCTGTCTTGATTCGCTTGACGCTGCTG | 8.37 log fluorescence intensity |
| CCTGCTGCGGTGCATACCCCACCGGATGTGACCCCGGTCTTGATTCGCTTGACGCTGCTG | 10.4 log fluorescence intensity |
| GGAAAAAGGCCCAGGGTAACACCGGAAGTGGGCCTAGTCTTGATTCGCTTGACGCTGCTG | 12.1 log fluorescence intensity |
| GGAAAAAGGCCCAGTGTAACACCGGAAGTGGGCTTAGTCTTGATTCGCTTGACGCTGCTG | 12 log fluorescence intensity |
| CAGCATAGGACTTCTTCCCTGAACCAATTGATAACCGTCTTGATTCGCTTGACGCTGCTG | 8.33 log fluorescence intensity |
| CGGAAGTGTCGTAAACGTCGGAAATCCGGTTCTTCTGTCTTGATTCGCTTGACGCTGCTG | 9.71 log fluorescence intensity |

| Sequence | binding signal |
| --- | --- |
| GGAAAAAGGCCCCGGGTAACACCGGAAGTGGGCTTAGTCTTGATTCGCTTGACGCTGCTG | 12.6 log fluorescence intensity |
| TAAAGGGAAGACGGTTGTGGTAGTTGCGGGTATTAAGTCTTGATTCGCTTGACGCTGCTG | 8.38 log fluorescence intensity |
| CAGCATAGGACTTCTTCACTGAAGCAATTGATAACCGTCTTGATTCGCTTGACGCTGCTG | 8.32 log fluorescence intensity |
| GGAAAAAGGCCCAGGGTAACAGCGGAAGTGGGCTTAGTCTTGATTCGCTTGACGCTGCTG | 10.2 log fluorescence intensity |
| CGGAATTGTCGTAAACGTCGGATATCCGGTTCTTCTGTCTTGATTCGCTTGACGCTGCTG | 12.2 log fluorescence intensity |
| CTGGGACTTGACCCAACTCTGCCACGTGGGTCGATTGTCTTGATTCGCTTGACGCTGCTG | 8.33 log fluorescence intensity |
| CGGAAGTGTCGTAAACGTCGTATATCCGGTTCTTCTGTCTTGATTCGCTTGACGCTGCTG | 11.8 log fluorescence intensity |
| GGAAAAAGGCCTAGGGTAACACCGGAAGTGGGCTTAGTCTTGATTCGCTTGACGCTGCTG | 12.1 log fluorescence intensity |
| GATTAATCTCTGCCCTTATTCGCACGTGCCATAACAGTCTTGATTCGCTTGACGCTGCTG | 8.31 log fluorescence intensity |
| CGGAAGTGTCGTAAACGGCGGATATCCGGTTCTTCTGTCTTGATTCGCTTGACGCTGCTG | 12.4 log fluorescence intensity |
| CGGAAGTGTCGTAGACGTCGGATATCCGGTTCTTCTGTCTTGATTCGCTTGACGCTGCTG | 11.7 log fluorescence intensity |
| TAAAGGGAAGACGGTTGTGGTAGTTCCGGGTAGTAAGTCTTGATTCGCTTGACGCTGCTG | 8.59 log fluorescence intensity |
| GGAAAAAGGCCCAGGGTAACACCGGAAGTGGGCTTCGTCTTGATTCGCTTGACGCTGCTG | 12.1 log fluorescence intensity |
| GGAAAAAGGGCCAGGGTAACACCGGAAGTGGGCTTAGTCTTGATTCGCTTGACGCTGCTG | 12 log fluorescence intensity |
| GGAAAAAAGCCCAGGGTAACACCGGAAGTGGGCTTAGTCTTGATTCGCTTGACGCTGCTG | 12.1 log fluorescence intensity |
| CGGAAGCGTCGTAAACGTCGGATATCCGGTTCTTCTGTCTTGATTCGCTTGACGCTGCTG | 11.8 log fluorescence intensity |
| AGAAAAAGGCCCAGGGTAACACCGGAAGTGGGCTTAGTCTTGATTCGCTTGACGCTGCTG | 11.9 log fluorescence intensity |
| CACAATTTTTATAGTAATGTAGCACGCGTAACTCCTGTCTTGATTCGCTTGACGCTGCTG | 8.41 log fluorescence intensity |
| GGAAAAAGGCCCAGGGAAACACCGGAAGTGGGCTTAGTCTTGATTCGCTTGACGCTGCTG | 12.3 log fluorescence intensity |
| TAAAGGGAAGACGGTTGTGGTAGTTCCGGGTATTCAGTCTTGATTCGCTTGACGCTGCTG | 8.52 log fluorescence intensity |
| GGAAAAAGGCCCAGGGTAACACCGGATGTGGGCTTAGTCTTGATTCGCTTGACGCTGCTG | 11 log fluorescence intensity |
| GCTGCTGCGGTGCATACCCCACCGGACGTGACCCCGGTCTTGATTCGCTTGACGCTGCTG | 8.55 log fluorescence intensity |

| Sequence | binding signal |
| --- | --- |
| CGGAAGTGTCGTAAACGTCGGATTTCCGGTTCTTCTGTCTTGATTCGCTTGACGCTGCTG | 12.5 log fluorescence intensity |
| GCTGCTGCGGTGCGTACCCCACCGGATGTGACCCCGGTCTTGATTCGCTTGACGCTGCTG | 9.93 log fluorescence intensity |
| GCTGCTGCGGTGCATACCCCAGCGGATGTGACCCCGGTCTTGATTCGCTTGACGCTGCTG | 8.5 log fluorescence intensity |
| TAAAGGGAAGACGGTTGTGGTAGTTCCGGGTAATAAGTCTTGATTCGCTTGACGCTGCTG | 8.57 log fluorescence intensity |
| TGTCGGGTAAGGGAATATAGATCACGTGAATGAAAAGTCTTGATTCGCTTGACGCTGCTG | 8.36 log fluorescence intensity |
| CTGGGACTTGACCCGACTCTGCCACGTGGGTCGTTTGTCTTGATTCGCTTGACGCTGCTG | 8.49 log fluorescence intensity |
| CGGAAGTGTCGTAAACGTCTGATATCCGGTTCTTCTGTCTTGATTCGCTTGACGCTGCTG | 11.8 log fluorescence intensity |
| GCTGCTGCGGTGCATACCCCACCGGATGTAACCCCGGTCTTGATTCGCTTGACGCTGCTG | 10 log fluorescence intensity |
| GTCTATAGGATCCCATCCAACACACGTGTTAAAATGGTCTTGATTCGCTTGACGCTGCTG | 8.42 log fluorescence intensity |
| GGAACAAGGCCCAGGGTAACACCGGAAGTGGGCTTAGTCTTGATTCGCTTGACGCTGCTG | 11.9 log fluorescence intensity |
| GGATAAAGGCCCAGGGTAACACCGGAAGTGGGCTTAGTCTTGATTCGCTTGACGCTGCTG | 11.9 log fluorescence intensity |
| GCTGCTGCGGTGCATAACCCACCGGATGTGACCCCGGTCTTGATTCGCTTGACGCTGCTG | 10.4 log fluorescence intensity |
| GAAAGGGAAGACGGTTGTGGTAGTTCCGGGTATTAAGTCTTGATTCGCTTGACGCTGCTG | 8.75 log fluorescence intensity |
| GCTGCTGCGGTGCATACCCCACCAGATGTGACCCCGGTCTTGATTCGCTTGACGCTGCTG | 8.36 log fluorescence intensity |
| GATTAATTCCTGCCCTTATTCGCACGTGCCATAACAGTCTTGATTCGCTTGACGCTGCTG | 10.3 log fluorescence intensity |
| CACTGACTTATATATGCGAATGCACATGAATAGACCGTCTTGATTCGCTTGACGCTGCTG | 8.35 log fluorescence intensity |
| GGAAAAAGGCCCGGGGTAACACCGGAAGTGGGCTTAGTCTTGATTCGCTTGACGCTGCTG | 12.5 log fluorescence intensity |
| GCTGCTGCGGTGCATACCCCCCCGGATGTGACCCCGGTCTTGATTCGCTTGACGCTGCTG | 8.71 log fluorescence intensity |
| GCTGCTGCGGTGCATACCCCACCGGATGTGACCCTGGTCTTGATTCGCTTGACGCTGCTG | 10.1 log fluorescence intensity |
| CGGAAGTGTCGTAAACGTCGGTTATCCGGTTCTTCTGTCTTGATTCGCTTGACGCTGCTG | 9.21 log fluorescence intensity |
| TAAAGGGAAGAGGGTTGTGGTAGTTCCGGGTATTAAGTCTTGATTCGCTTGACGCTGCTG | 8.6 log fluorescence intensity |
